Measurements from PubChem BioAssay AID488837 (National Center for Advancing Translational Sciences (NCATS), 2010).
In all, about 330,000 compounds went through this assay and about 20 (0.006%) were called active. Inconclusive results (about 1%) are left out. The call rests on the fitted dose curve; in most records, active means well fitted inhibition curve with a large enough effect; inconclusive means small, poorly fitted or top-dose-only effect, or effect the other way; inactive means flat fitted curve, though single readings scatter. Shown is part of a subset that was picked to be rich in actives.

What follows are compounds tested against Protein phosphatase EYA2 (Homo sapiens) (UniProt O00167) (assay: qHTS Assay for Inhibitors of the Phosphatase Activity of Eya2). Settings: recombinant Eya2, OMFP fluorescence dephosphorylation (OMFP is methylfluorescein phosphate); series mostly up to 76.9 µM; activity, negative = inhibition: at the top concentration.
Chain of Protein phosphatase EYA2 (Homo sapiens) (O00167 whole entry, looked up, the tested form may be a part): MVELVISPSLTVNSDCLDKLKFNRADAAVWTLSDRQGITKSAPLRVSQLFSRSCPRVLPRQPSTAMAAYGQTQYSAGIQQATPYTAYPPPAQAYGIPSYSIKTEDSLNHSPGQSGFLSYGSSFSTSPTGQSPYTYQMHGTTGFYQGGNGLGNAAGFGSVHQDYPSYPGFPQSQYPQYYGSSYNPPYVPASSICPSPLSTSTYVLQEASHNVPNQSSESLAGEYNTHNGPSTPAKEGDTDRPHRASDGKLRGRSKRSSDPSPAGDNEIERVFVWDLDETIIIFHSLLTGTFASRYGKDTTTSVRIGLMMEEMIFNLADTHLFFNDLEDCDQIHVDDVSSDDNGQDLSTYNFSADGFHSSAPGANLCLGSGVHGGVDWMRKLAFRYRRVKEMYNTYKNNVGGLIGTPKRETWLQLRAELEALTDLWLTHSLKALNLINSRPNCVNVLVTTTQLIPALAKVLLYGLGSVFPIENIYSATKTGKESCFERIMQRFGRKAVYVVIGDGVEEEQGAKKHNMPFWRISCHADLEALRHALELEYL
Description: The Eya family of proteins are essential co-activators of the Six1 transcription factor. Six1 is a developmental gene that is abnormally re-expressed in a large percentage of breast cancers. This over-expression plays a causal role in the initiation and metastatic development of breast cancers. The Eya family of proteins was also found to contain a unique HAD phosphatase domain with protein tyrosine phosphatase activity which can potentially play a role in Six1-mediated breast tumorigenesis. […] We have developed and optimized a 1536 well fluorescence-based HTS assay targeting the phosphatase activity of Eya2. Inhibitors found against Eya2 could serve as potential therapeutic tools to inhibit Six1-mediated breast tumorigenesis and to increase the efficiency of radiation and certain chemo therapy. These inhibitors could also be used as chemical probes to study the function of Eya2's phosphatase activity and its role in Six1-mediated breast tumorigenesis.
The Eya2 enzyme was kindly provided by the laboratory of Dr. Rui Zhao. The 3-O-methyl-fluorescein phosphate (OMFP) substrate and all buffer reagents were purchased from Sigma Aldrich. qHTS Assay Setup: 1. Buffer- 50 mM HEPES pH 7.5, 50 mM NaCl, 5 uM MgCl2, 0.05% BSA, 1 mM DTT. 2. OMFP Stock- 10 mM solution prepared in 100% DMSO and stored in single use aliquots at -20C. Assay Procedure- 1. Dispense 1.5 ul per well of Eya2 at 0.2 uM in black medium binding 1536 well Greiner plate 2. Transfer 23 nl of compound and control compound (EGTA) to plate 3. Incubate at ambient for 10 minutes 4. Dispense 1.5 ul per well of OMFP at 50 uM 5. Incubate at ambient for 10 minutes 6. Read on ViewLux using Excitation = 485 nm, Emission = 525 nm
On the % scale 0 is the no-effect control and ±100 the full control effect.

activity, negative = inhibition, inactive:
O=C(O)C1CCC(CNS(=O)(=O)c2ccc(Br)cc2)CC1 (centres undefined) 14%, O=C1CCC([N+](=O)[O-])C(c2ccccc2Br)N1 (centres undefined) 5.36%, COC(=O)c1sc(NC(=O)COC(=O)C2CCC2)c(C(=O)OC)c1C 28.3%, CCOC(=O)c1c(CNCc2ccccc2F)c2sc(C)cc2n1C -6.49%, COC(=O)N1CN(C(=O)OC)CN(C(=O)OC)C1 14.1%, CC1CCN(S(=O)(=O)c2ccc3[nH]c(=O)ccc3c2)CC1 6.46%, CCS(=O)(=O)c1ccc(-c2cccc(NC(=O)c3ccc(Br)o3)c2)nn1 -2.59%, Cc1ccc2c(Cl)c(C(=O)NCCCn3ccnc3)sc2c1 2.59%, CC(C)CCNC(=O)CCNS(=O)(=O)c1ccc(Cl)cc1 -4.21%, O=C(NCc1cccnc1)c1ccc(CS(=O)(=O)c2ccc(Br)cc2)o1 3.3%, CC(=O)c1c(N2CCOCC2)nc(=S)n(Cc2ccccc2)c1C 4.93%, O=C(Nc1ccc(OCC(=O)N2CCOCC2)cc1)c1cc(F)c(F)cc1Cl 5.38%, Cc1cc(C(=O)Nc2ccc(C)c(S(=O)(=O)N3CCOCC3)c2)c2ccccc2n1 23.5%, COc1ccc(CCNc2ncnc3c2nnn3Cc2ccccc2)cc1 4.06%, O=C1OCCN1C(=O)[C@H]1[C@H](c2ccc(F)cc2)C(c2ccccc2)=NN1c1ccc(Br)cc1 0.72%, Cc1ccc(NC(=O)N2CCSc3ccccc32)cc1 2.21%, Cc1cc(SCC(=O)NCCN2C(=O)CSC2=O)nc2ccccc12 8.83%, S=c1[nH]ccn1-c1ccc(Cl)cc1 -6.66%, CCCOc1cccc(C(=O)Nc2ccccc2C(=O)N2CCN(C)CC2)c1 -6.6%, COc1ccc2c(C)cc3nnnn3c2c1 -1.07%, CN(C)N(C)C(=O)C(O)(c1ccccc1)c1ccccc1 6.78%, COc1ccc2[nH]c(C)c(CCN(Cc3cccs3)C(=S)Nc3ccccc3OC)c2c1 6.34%, O=c1ccc2cc(S(=O)(=O)N3CCN(c4ccccc4)CC3)ccc2o1 -2.55%, O=S1(=O)N=C(N(CCO)/N=C/c2ccccc2F)c2ccccc21 -2.65%, O=C(CCc1nnc2ccc(NCCCN3CCCC3=O)nn12)NCc1ccccc1Cl -3.71%, CC(=O)N1CCN(c2ccccc2NC(=S)NC(=O)c2cc3ccccc3o2)CC1 -8.6%, COc1ccc(NS(=O)(=O)c2cc(NC(=O)COc3ccccc3F)ccc2OC)cc1 -21.5%, O=C(CSc1nnc(SCc2ccc(F)cc2)s1)Nc1ccc(C(=O)O)cc1 -1.18%, O=C(CS(=O)(=O)c1ccc(C(F)(F)F)cn1)NNC(=O)c1ccccc1 18.3%, O=C(CCc1ccc(S(=O)(=O)N2CCOCC2)cc1)Nc1ccc2ccccc2c1 -1.59%, N#CC1=C(N)N(c2ccc(F)cc2)C(=O)C1 32.7%, NC(=O)C1CCCN(CC(=O)N2CCN(c3ccccc3)CC2)C1 (centres undefined) -2.7%, CC[C@@]1(C(=O)OC)N[C@H](CN(C)C(C)=O)[C@@H]2C(=O)N(C)C(=O)[C@@H]21 -14.2%, COc1ccc(C(=O)N2CCCN(C)CC2)c(OC)c1 14.4%, COC(C)(C)[C@]12CC(O)(C(C)C)ON1[C@H]1CCCCC1N2O (some centres undefined) -10.2%, O=C(c1ccc(Cl)cc1)N1N=C(c2ccccn2)CC1(O)C(F)(F)F (centres undefined) 22.7%, COc1ccc(Cl)cc1NC(=O)CCS(=O)(=O)c1ccc(Br)cc1 10.2%, COC(=O)c1ccccc1NC(=O)CSc1n[nH]c(-c2ccncc2)n1 -1.81%, CCCCNS(=O)(=O)c1ccc(S(=O)(=O)n2cnc3ccccc32)cc1 -2.93%
